{"source": "PubChem BioAssay (EPA / NIEHS)", "note": "Results filed as inconclusive are left out. Calls of active or inactive are those of the source. The calls were made as follows: active = hit-call score of the fitted dose curve at least 0.9, where 1 is the maximum; inconclusive = response in the unintended direction; inactive = score below 0.9."}
{"tested_on": "not listed separately", "experiment": "ArunA_CellTiter_hNP: Viability Assessment in the ArunA Biomedical's Oris Neural Crest (hNC) Cell Migration Assay (AID 2283753)", "outline": "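H9-derived hNP1 neuroprogenitors, 60,000/well on Matrigel, cultured 16 h, then 72 h chemical exposure in test medium. Cell titer via CellTiter Aqueous One; positive-direction fit vs DMSO.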"}
{"smiles": "CC(C)(C)c1ccc(CSc2cnn(C(C)(C)C)c(=O)c2Cl)cc1", "outcome": "inactive"}
{"smiles": "C=CCC1=C(C)[C@@H](OC(=O)[C@@H]2[C@@H](C=C(C)C)C2(C)C)CC1=O", "outcome": "inactive"}
{"smiles": "N#Cc1nn(-c2c(Cl)cc(C(F)(F)F)cc2Cl)c(N)c1S(=O)C(F)(F)F", "note": "(stereo not drawn)", "AC50": "36.8 µM (active)"}
{"tested_on": "not listed separately", "experiment": "ArunA_Migration_hNP: ArunA Biomedical's Oris Neuroprogenitor (hNP) Cell Migration Assay (AID 2283754)", "outline": "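Human H9-derived hNP1 neuroprogenitors on Matrigel with LIF/bFGF, plated around seeding stoppers for 16 h at 37C; stoppers removed at start of 72 h chemical exposure. Calcein-AM staining, fluorescence 494/517 nm in detection zone; loss-of-signal vs DMSO; cytochalasin D control.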"}
{"smiles": "CC(C)(C)c1ccc(CSc2cnn(C(C)(C)C)c(=O)c2Cl)cc1", "AC50": "0.0196 µM (active)"}
{"smiles": "C=CCC1=C(C)[C@@H](OC(=O)[C@@H]2[C@@H](C=C(C)C)C2(C)C)CC1=O", "outcome": "inactive"}
{"smiles": "N#Cc1nn(-c2c(Cl)cc(C(F)(F)F)cc2Cl)c(N)c1S(=O)C(F)(F)F", "note": "(stereo not drawn)", "AC50": "50 µM (active)"}
{"tested_on": "not listed separately", "experiment": "ArunA_NOG_NucleusCount: ArunA Biomedical's Neurite Outgrowth (NOG) Assay for Nucleus Count (AID 2283756)", "outline": "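Human H9-derived differentiated neurons were exposed for 48 h right after seeding. Hoechst-stained nuclei gated by size and intensity were counted by automated high-content imaging as viable neurons. Loss of signal vs DMSO.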"}
{"smiles": "CC(C)(C)c1ccc(CSc2cnn(C(C)(C)C)c(=O)c2Cl)cc1", "outcome": "inactive"}
{"smiles": "C=CCC1=C(C)[C@@H](OC(=O)[C@@H]2[C@@H](C=C(C)C)C2(C)C)CC1=O", "outcome": "inactive"}
{"smiles": "N#Cc1nn(-c2c(Cl)cc(C(F)(F)F)cc2Cl)c(N)c1S(=O)C(F)(F)F", "note": "(stereo not drawn)", "AC50": "23.2 µM (active)"}
{"tested_on": "chicken Androgen Receptor (AR), gene 422165", "experiment": "ATG_chAR_XSP1: Attagene TRANS-FACTORIAL Multi-Species (XSP1) HepG2 Assay for chicken Androgen Receptor (AR) (AID 2283768)", "outline": "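HepG2 cells transiently transfected with multiplexed GAL4-UAS reporter units expressing chimeric chicken AR-Gal4; 3 nM 6-alpha-fluorotestosterone for partial AR stimulation; 24 h after dosing, reporter mRNA by RT-PCR and capillary electrophoresis, gain-of-signal versus DMSO.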"}
{"smiles": "CC(C)Oc1cc(-n2nc(C(C)(C)C)oc2=O)c(Cl)cc1Cl", "AC50": "18 µM (active)"}
{"smiles": "CCCN(CCC)c1c([N+](=O)[O-])cc(S(N)(=O)=O)cc1[N+](=O)[O-]", "AC50": "59.5 µM (active)"}
{"smiles": "CC(C)(C)c1ccc(CSc2cnn(C(C)(C)C)c(=O)c2Cl)cc1", "outcome": "inactive"}
{"smiles": "COP(=S)(OC)Oc1nc(Cl)c(Cl)cc1Cl", "AC50": "3.31 µM (active)"}
{"smiles": "CCCCOC(=O)c1ccccc1C(=O)OCCCC", "outcome": "inactive"}
{"smiles": "CO/C=C(/C(=O)OC)c1ccccc1Oc1cc(Oc2ccccc2C#N)ncn1", "outcome": "inactive"}
{"smiles": "COC(=O)N(OC)c1ccccc1COc1ccn(-c2ccc(Cl)cc2)n1", "outcome": "inactive"}
{"tested_on": "zebrafish Androgen Receptor (AR), gene 100005148", "experiment": "ATG_zfAR_XSP1: Attagene TRANS-FACTORIAL Multi-Species (XSP1) HepG2 Assay for zebrafish Androgen Receptor (AR) (AID 2283771)", "outline": "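HepG2 cells were transiently transfected with a zebrafish AR-GAL4 reporter system and partially stimulated with 3 nM 6-alpha-fluorotestosterone. Reporter mRNA was measured after 24 h dosing by RT-PCR with capillary electrophoresis, and gain-of-signal was fitted relative to DMSO.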"}
{"smiles": "CC(C)Oc1cc(-n2nc(C(C)(C)C)oc2=O)c(Cl)cc1Cl", "outcome": "inactive"}
{"smiles": "CCCN(CCC)c1c([N+](=O)[O-])cc(S(N)(=O)=O)cc1[N+](=O)[O-]", "outcome": "inactive"}
{"smiles": "OC(c1ccc(Cl)cc1)(c1cncnc1)c1ccccc1Cl", "note": "(stereo not drawn)", "outcome": "inactive"}
{"smiles": "CC(C)(C)c1ccc(CSc2cnn(C(C)(C)C)c(=O)c2Cl)cc1", "outcome": "inactive"}
{"smiles": "C=CC1(C)OC(=O)N(c2cc(Cl)cc(Cl)c2)C1=O", "note": "(stereo not drawn)", "outcome": "inactive"}
{"smiles": "CCCCC(CC)COC(=O)c1ccccc1C(=O)OCC(CC)CCCC", "note": "(stereo not drawn)", "outcome": "inactive"}
{"smiles": "COc1ccc(C(c2ccc(OC)cc2)C(Cl)(Cl)Cl)cc1", "outcome": "inactive"}
